Compound activity: PubChem BioAssay, National Center for Advancing Translational Sciences (NCATS)
AmpC inh no detg: qHTS Inhibitors of AmpC Beta-Lactamase (assay without detergent); P00811; AmpC nitrocefin hydrolysis, absorbance 480 nm, 0.0001% Triton; Potency, µM (doses to about 57.1 µM), for the others: at the top dose activity change, negative = inhibition, usual class: inhibitors; 330,000 tested, 0.52% active;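 also: plate controls were no compound for no effect and no enzyme for full effect; nearly all actives have a fitted effect of over 20% in size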
Target sequence (P00811 whole entry, looked up): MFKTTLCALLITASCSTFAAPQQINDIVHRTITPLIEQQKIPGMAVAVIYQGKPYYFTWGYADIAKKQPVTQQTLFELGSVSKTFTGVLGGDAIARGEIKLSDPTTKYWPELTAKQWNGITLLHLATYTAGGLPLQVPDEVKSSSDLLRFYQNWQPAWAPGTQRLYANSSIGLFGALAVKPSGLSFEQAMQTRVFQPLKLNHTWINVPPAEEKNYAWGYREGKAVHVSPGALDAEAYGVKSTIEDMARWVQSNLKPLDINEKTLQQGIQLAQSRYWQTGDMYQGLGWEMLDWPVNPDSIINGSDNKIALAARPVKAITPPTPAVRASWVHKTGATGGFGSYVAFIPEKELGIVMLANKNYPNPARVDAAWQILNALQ
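20 mM phosphate pH 7.0 + 0.01% (detergent screen) or 0.0001% Triton X-100; 5.3 nM AmpC reagent; cpd preinc 15 min RT; nitrocefin (800 uM stock) to start; A480 q20 s × 4 min; Activity was normalised to no-enzyme and no-compound control wells.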
AmpC detergent: qHTS Inhibitors of AmpC Beta-Lactamase (assay with detergent); P00811; AmpC hydrolysis of nitrocefin, absorbance 480 nm, 0.01% Triton; Potency, µM (doses to about 114 µM), for inactives: at the top dose activity change, negative = inhibition, most hits filed as inhibitors; 370,000 tested, 0.041% active;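 also: 0% = no-compound wells and -100% = no-enzyme wells; nearly all actives have a fitted effect of over 25% in size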
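20 mM phosphate pH 7.0 + 0.01% (detergent screen) or 0.0001% Triton X-100; 5.3 nM AmpC reagent; cpd preinc 15 min RT; nitrocefin (800 uM stock) to start; A480 q20 s × 4 min; Activity was normalised to no-enzyme and no-compound control wells.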
An asterisk follows results filed as active; ? = inconclusive; / = no result shown; ! = not confirmed by another sample; [ ] = another dose, or the depositor's remark. This is one part of a sample in which hits are shown more often than they occur. Calls follow the shape of the dose curve; as a rule, active = well fitted curve in the direction sought with a large enough effect; inconclusive = small, poorly fitted or top-dose-only effect, or another doubt; inactive = no such curve, though single readings can be large; an effect the other way counts as inactive or inconclusive. Potency is read from the fitted curve at half-maximal effect.

SMILES	AmpC inh no detg	AmpC detergent
COc1cc(C(=O)NNC(=O)NC2CCCCC2)cc(OC)c1OC	0.251µM*	0.5%
O=c1c(O)cccc2cc(O)c(O)c(O)c12	10µM*	?
CCOC(=O)c1sc(NC(=O)C(C)(C)C)cc1C	10µM*	?
O=C(Cc1ncc(C(F)(F)F)cc1Cl)Nc1ccc(F)cc1	0.159µM*	0.8%
Cc1cc(SCC(=O)c2ccc(O)c(O)c2)n2nc(C)c(-c3ccccc3)c2n1	6.31µM*	3.6%
O=C(CCCn1c(=O)c2ccccc2n(Cc2cccc(F)c2)c1=O)NCc1ccccc1Cl	/	15.5%
COc1ccc(N2CCN(CCCNC(=O)c3cnn(-c4ccc(F)cc4)c3-n3cccc3)CC2)cc1	/	-5.3%
CSCC(=O)Nc1nc(-c2ccc3c(c2)OCCO3)cs1	-46.7%	-2.5%
COc1cccc(C2CC(=O)Nc3c2c(=O)nc2c(C)cccn32)c1 (stereo not given)	/	-0.4%
CN(C)S(=O)(=O)c1ccc(C(=O)Nc2cc(S(=O)(=O)Nc3ccccc3Cl)ccc2N2CCCCC2)cc1	3.16µM*	-3.9%
CCN(c1ccc(OC)cc1)c1ncnc2nc[nH]c12	-2.1%	?
O=C1NC(=S)N(c2ccc(F)cc2)C(=O)/C1=C\c1ccoc1	-40.3%	1.2%
CCS(=O)(=O)c1ncc(Cl)c(C(=O)N(Cc2ccccc2)Cc2ccco2)n1	/	-1.9%
Cc1ccc(-c2nc(C#N)c(NCc3cccc4c3OCO4)o2)cc1	0.316µM*	7.6%
CCOC(=O)c1ccc(NC(=O)CCc2c(C)nc3nc[nH]n3c2=O)cc1	/	-2.8%
CC(=O)N/N=C\c1cccc(OC/C=C/c2ccccc2)c1	45.8%	2.2%
CCOc1ccc(C(=O)Nc2ccc3nc(SCC(=O)N4CCc5ccccc54)sc3c2)cc1	/	2.8%
Cc1nc(NS(=O)(=O)c2ccccc2)sc1NC(=O)Nc1ccc(Cl)cc1	15.8µM*	-13.3%
COc1ccc(/C=N/NC(=S)Nc2ccccc2)cc1COc1ccc(F)cc1F	17.8µM*	-3.4%
CCNC(=S)N/N=C/c1cc(C)n(-c2ccc(Cl)cc2)c1C	28.2µM*	0.9%
O=C(Nc1ccc2nc(SCC(=O)N3CCCC3)sc2c1)c1cccc(F)c1	/	18.5%
Cc1cccc(C)c1Nc1nnc(SCC(=O)c2ccc(Br)s2)s1	-23.0%	-9.7%
O=C(N/N=C/C(Br)=C/c1ccccc1)c1cc(-c2ccco2)[nH]n1	20µM*	1.7%
CC(OC(=O)COc1ccc(Nc2ccccc2)cc1)C(=O)N(C)c1ccccc1 (stereo not given)	39.8µM*	3.7%
CN(Cc1c(C(=O)N/N=C/c2ccccc2)nnn1-c1nonc1N)c1ccccc1	-42.7%	-13.5%
SMILES	AmpC inh no detg	AmpC detergent
COc1ccc(CC(=O)Nc2cccc(C(=O)O)c2C)cc1	3.98µM*	2.4%
O=C1/C(=C/Nc2ccc3c(c2)OCO3)CCc2ccccc21	-0.2%	-0.1%
O=C(C1CCN(S(=O)(=O)Cc2ccccc2)CC1)N1CCN(c2cccc(C(F)(F)F)c2)CC1	/	19.0%
CCCCN(CC)CCCNC(=O)c1cc2c(=O)[nH]c3ccccc3c2n1C	/	3.4%
CC(C)Oc1ccc(CNC(=O)C2=Cc3ccccc3OC2)cc1	/	8.6%
COc1ccccc1N/C(N)=N/c1nc(CSc2ccc(C)cc2)cc(=O)[nH]1	14.1µM*	?
O=C(NCc1ccc(F)cc1)c1ccc2c(c1)nc1n2CCCCC1	/	-6.2%
COc1ccccc1CNc1nc2c(S(=O)(=O)c3ccccc3)nnn2c2ccc(Cl)cc12	/	3.2%
Cc1[nH]n(-c2ccccc2)c(=O)c1C(c1ccccc1[N+](=O)[O-])C(C#N)C#N (stereo not given)	-34.1%	0.4%
O=C(N/N=C/c1cccc2ccccc12)c1cc2ccccc2o1	-54.3%	-0.2%
CC(/C=N/NC(=O)c1cc(-c2ccc(C)o2)[nH]n1)=C\c1ccccc1	-42.2%	-7.3%
Cc1csc2nc(COC(=O)c3ccccc3NC(=O)COc3ccccc3F)cc(=O)n12	/	4.5%
COc1ccccc1Nc1ccc(NC(=O)c2cccc([N+](=O)[O-])c2C)cc1	3.16µM*	0.9%
O=S(=O)(c1ccc(NC(=S)N/N=C/c2ccc(O)c(O)c2)cc1)N1CCOCC1	15.8µM*	-3.7%
COc1ccc(NC(=O)CSc2oc(-c3ccc(F)cc3)nc2S(=O)(=O)c2ccc(C)cc2)c(OC)c1	/	5.6%
CCc1ccc(Nc2nnc(-n3nc(C)cc3C)c3ccccc23)cc1	/	6.8%
Cc1nc(CC(=O)Nc2ccc(N(C)C)cc2)cs1	/	17.9%
CCOC(=O)c1c(C)[nH]c(=S)c(C#N)c1-c1ccc(Cl)cc1	28.2µM*	-6.2%
Cc1ccc(OCC(=O)NN=C2c3ccccc3-c3ccccc32)cc1	-10.6%	?
Cc1ccc(CNC(=O)Cn2cc(S(=O)(=O)Cc3cccc(Cl)c3)c3ccccc32)cc1	/	5.4%
CC(C)COc1ccc(C(=O)N2CCC(c3nc4ccccc4s3)CC2)cc1	/	8.1%
COc1ccc2[nH]c(=O)c(CN(C(=O)c3cccc(Cl)c3)c3cccc(C)c3)cc2c1	/	17.3%
CCOc1ccccc1NC(=O)C(OC(=O)c1ccccc1)c1ccccc1 (stereo not given)	-19.8%	0.2%
Cc1ccc(NC(=O)C(OC(=O)c2ccc(O)cc2)c2ccccc2)cc1Cl (stereo not given)	7.08µM*	-3.4%
COc1cc(CN(C(=O)Nc2cccc(Cl)c2)c2ccccn2)cc(OC)c1OC	/	0.3%
SMILES	AmpC inh no detg	AmpC detergent
Cc1ccc(C2CC(=O)Nc3cc4c(cc32)OCCO4)cc1Br (stereo not given)	/	-2.6%
CCCCCCCCCCCCCCCC(=O)NCCc1c[nH]c2ccccc12	-15.5%	6.2%
Cc1ccc(C(=O)N2CCc3cc(CNC(=O)c4ccccc4F)ccc32)cc1	/	-3.4%
CCOc1cc(C2CC(=O)Nc3c2c(=O)nc(SCc2cccc(Cl)c2)n3C)ccc1O (stereo not given)	/	1.9%
O=C(NCCCN1CCN(c2ccccc2)CC1)c1nnc(Cc2c(F)cccc2Cl)o1	/	12.3%
COc1ccc(S(=O)(=O)N(C)C)cc1NC(=O)Cc1c[nH]c2ccccc12	22.4µM*	-11.9%
Cc1ccc(NC(=O)CCn2c(=O)c3cccn3c3ccccc32)c(Cl)c1	/	5.1%
O=C(Cc1ncc(C(F)(F)F)cc1Cl)NC1CC1	-11.8%	?
Cc1ccc(C)c(CN2C(=O)c3ccccc3S(=O)c3ccc(C(=O)N4CCCCC4)cc32)c1 (stereo not given)	/	19.9%
COc1ccc(NC(=O)NNC(=O)c2cc3ccccc3cc2O)cc1	?	0.9%
Cc1cc(COC(=O)C2N3C(=O)[C@@H](NC(=O)COc4ccccc4)[C@H]3SC2(C)C)on1 (stereo not given in full)	25.4%	1.6%
O=C(CCNS(=O)(=O)c1ccc(Cl)cc1)N1CCCC1	-6.7%	2.6%
CCn1ncc(Cl)c1C(=O)NC(C)c1ccccc1 (stereo not given)	0.355µM*	2.0%
CCCc1c(C)[nH]c2ccc(C(=O)O)cc2c1=S	-33.4%	39.8µM*
